Gli-Sufu antag: Gli-Sufu pathway antagonists, primary screen, luciferase luminescence, Sufu-KO-LIGHT cells, uHTS. Sufu-KO-LIGHT fibroblasts, Gli luciferase reporter luminescence. inhibition, % at 5 µM. 0.74% of 340,000 active. AID 588413, 2011;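 active = inhibition above about 55%, limit read from the data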
697 NFkB inh: inhibitors of PMA/ionomycin-induced NF-kB reporter, 697 cells, primary screen, B-cell NF-kB inhibitor project, cell-based, luminescence, uHTS; 697 B-cell NF-kB luciferase reporter, 16 h; inhibition, % at 4 µM; 0.33% of 330,000 active; AID 435022, 2010; in the data active = inhibition above about 35%
CSC inhib: cancer stem cell viability inhibitors, primary screen, luminescence | inhibition, % at 7.5 µM | cancer stem cell-like cells viability | 1.1% of 300,000 active; in the data active = inhibition above about 75%; inconclusive = no clear call, values can overlap the other calls; tested in HMLE shEcad cells
Mdm2-MdmX inh: inhibitors of human Mdm2-MdmX association, primary screen, cell-based, luminescence, split luciferase, SaOS-2, uHTS; Protein Mdm4 (Homo sapiens) + E3 ubiquitin-protein ligase Mdm2 (Homo sapiens), …; SaOS-2 split-luciferase Mdm2/MdmX complementation; inhibition, % at 8 µM; 3% of 330,000 active;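 active = inhibition of at least 50% at 8 µM in the primary screen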
Target sequence (O15151 whole entry, looked up): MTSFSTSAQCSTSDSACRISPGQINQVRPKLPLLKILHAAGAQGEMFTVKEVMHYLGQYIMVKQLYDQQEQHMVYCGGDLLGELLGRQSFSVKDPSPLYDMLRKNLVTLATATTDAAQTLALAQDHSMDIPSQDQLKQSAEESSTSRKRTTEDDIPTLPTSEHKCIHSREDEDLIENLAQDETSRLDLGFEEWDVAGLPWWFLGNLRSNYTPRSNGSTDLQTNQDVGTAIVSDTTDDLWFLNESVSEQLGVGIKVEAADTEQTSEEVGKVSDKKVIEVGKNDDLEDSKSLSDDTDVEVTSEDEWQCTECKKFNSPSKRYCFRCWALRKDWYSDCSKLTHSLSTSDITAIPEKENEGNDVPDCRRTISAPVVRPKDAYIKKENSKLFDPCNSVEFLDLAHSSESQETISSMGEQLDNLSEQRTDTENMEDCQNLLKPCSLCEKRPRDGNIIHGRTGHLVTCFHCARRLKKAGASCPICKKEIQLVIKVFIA
Target sequence (Q00987 whole entry, looked up): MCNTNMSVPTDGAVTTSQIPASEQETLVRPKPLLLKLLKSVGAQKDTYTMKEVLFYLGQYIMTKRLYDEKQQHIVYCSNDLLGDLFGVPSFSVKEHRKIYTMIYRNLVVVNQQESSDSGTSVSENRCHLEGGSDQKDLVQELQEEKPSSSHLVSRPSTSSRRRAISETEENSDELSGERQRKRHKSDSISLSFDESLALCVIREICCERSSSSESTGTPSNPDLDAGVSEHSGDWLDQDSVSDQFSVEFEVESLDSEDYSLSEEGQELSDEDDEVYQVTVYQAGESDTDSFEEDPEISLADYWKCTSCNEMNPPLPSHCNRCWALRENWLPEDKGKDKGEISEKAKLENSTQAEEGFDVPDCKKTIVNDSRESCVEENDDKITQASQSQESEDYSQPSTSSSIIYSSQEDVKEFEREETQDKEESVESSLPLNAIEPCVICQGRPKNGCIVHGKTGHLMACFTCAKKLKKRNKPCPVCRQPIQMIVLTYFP
Jurkat NFkB inh: inhibitors of induced NF-kB luciferase reporter, primary screen, TCR NF-kB activation inhibitor project, cell-based, luminescence, uHTS; 0.53% of 330,000 active; AID 435003, 2010; inhibition, % at 4 µM; Jurkat, PMA/ionomycin-induced NF-kB luciferase reporter; in the data active = inhibition above about 50%
aSyn 5UTR inh: MLPCN primary screen, SNCA 5' untranslated region | alpha-synuclein 5'UTR reporter, inhibitor activity | inhibition, % (tested at 7.5 µM) | 0.82% of 300,000 active; in the data active = inhibition above about 60%; inconclusive = no clear call, values can overlap the other calls;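 note: H4 neuroglioblastoma cells stably carrying SNCA 5'UTR luciferase fusion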
Large screens that a line does not name were inactive. Only some compounds are listed: those with a hit (about 4.5% of all), similar ones and a draw of the others.

O=C(CCN1C(=O)/C(=C/c2ccccc2F)SC1=S)Nc1cccnc1	none
C#CCOC(=O)c1cc(Cl)c(=O)n(Cc2ccc(Cl)cc2Cl)c1	none
C=CCOc1ccc(/C=C/C(=O)OCC(=O)NCC(=O)Nc2c(C)cc(C)cc2C)cc1	none
C[C@@H]1O[C@@H](OCCC(=O)O)[C@H](O)C[C@H]1O	none (no result: aSyn 5UTR inh)
Fc1ccc(-n2nnc(-c3cnc4ccccc4c3)n2)cc1	aSyn 5UTR inh 94
O=C(NCCCn1ccnc1)C1c2ccccc2Oc2ccccc21	none
COc1ccc(-c2nnc(NC(=O)c3ccc(S(=O)(=O)N4COCC4(C)C)cc3)o2)cc1	aSyn 5UTR inh 76
O=C(NC(=O)c1ccccc1)Nc1ccccn1	aSyn 5UTR inh 64.3 (no result: Gli-Sufu antag)
O=C(COC(=O)CN1CCSC1=O)Nc1ccc(F)cc1Cl	none (no result: Gli-Sufu antag, aSyn 5UTR inh)
CSc1nc(N)c2c(C)c(C)sc2n1	none (no result: CSC inhib)
O=C(CSc1nnc(-c2ccccc2O)n1Cc1ccccc1)NNC(=O)c1ccccc1O	CSC inhib 132.8
CC(C)(C)c1ccc(C(=O)Nc2ccc(N3CCOCC3)cc2)cc1	CSC inhib 79.4
O=S(=O)(c1cc(F)ccc1F)N1CCN(C2CCCCC2)CC1	none
Cn1cc([N+](=O)[O-])c(C(=O)Nc2sc3c(c2C#N)CCC3)n1	aSyn 5UTR inh 64
COc1cccc(N2CCN(C(=O)C3CCCN(c4ncnc5c4nc4n5CCCCC4)C3)CC2)c1 (stereo not drawn)	none
CCN(C(=O)COc1cccc2cccnc12)C1CCS(=O)(=O)C1 (stereo not drawn)	none
COc1cccc(C(=O)Nc2ccc(-c3nc4ccccc4o3)c(O)c2)c1	none
CC(C)(CN1CCN(C(c2ccccc2)c2ccccc2)CC1)NS(=O)(=O)c1ccccc1	CSC inhib 97.9
Cc1[nH]n(-c2ccccc2)c(=O)c1/C=N/NC(=O)C(C)C	none
CCC(=O)NC(c1ccco1)c1cc(Cl)c2cccnc2c1O (stereo not drawn)	aSyn 5UTR inh 99.8
N=c1oc2ccccc2cc1C(=O)Nc1ccc(F)cc1	none (no result: 697 NFkB inh, Mdm2-MdmX inh, Jurkat NFkB inh)
CCOc1ccc2nc(NC(=O)c3cccc(-c4cc5ccccc5oc4=O)c3)sc2c1	none (no result: 697 NFkB inh, Mdm2-MdmX inh, Jurkat NFkB inh)
CC(=O)c1ccc(NC(=O)c2noc3c2CCC3)cc1	aSyn 5UTR inh 71.5
CC(C)n1c(SCC(=O)Nc2nncs2)nnc1-c1ccco1	none
Cc1ccc(Sc2ccc(/C=C3/C(=O)NN(c4ccccc4)C3=O)o2)cc1	CSC inhib 89.4
CCOC(=O)C1CCN(C(=O)Nc2ccc(OC(F)(F)F)cc2)CC1	none
Cc1c(C)n(CCc2ccccc2)c2ncnc(NCCCN(C)C)c12	CSC inhib 76
C=CCn1c(=O)[nH]c2cc(C(=O)N3CCN(c4cc(C)ccc4C)CC3)ccc2c1=O	none
Cc1ccc(C)c(NC(=O)CN(C)C(=O)c2cccc(N3C(=O)CCC3=O)c2)c1	none
CC(C)C(NC(=O)c1ccccc1NC(=O)c1ccccc1)C(=O)NNC(=O)c1ccncc1 (stereo not drawn)	none
O=C(O)c1ccccc1C(=O)NNc1ccc(Cl)cc1	CSC inhib 91.1
Cc1ccc(NNC(=O)c2cc(C(C)(C)C)nn2Cc2ccccc2)cc1	CSC inhib 93
CCOc1cc(/C=N/N=C(N)N)ccc1OCc1ccc(Cl)cc1	CSC inhib 106 (no result: 697 NFkB inh, Mdm2-MdmX inh, Jurkat NFkB inh)
O=C(CC(=O)Nc1ccccn1)Nc1ccccn1	none
COc1ccc(N2CCOCC2)c(NC(=O)c2cccnc2)c1	none
O=C(Cc1cccs1)Nc1cccc(-c2nc3cc4ccccc4cc3[nH]2)c1	CSC inhib 99 (no result: 697 NFkB inh, Mdm2-MdmX inh, Jurkat NFkB inh)
CN1CCN(c2ccccc2NC(=O)C(Cc2ccccc2)n2cccc2)CC1 (stereo not drawn)	none
CCCCCCSc1cc(-c2nc3cc(C)ccn3c2NC2CCCCC2)ccc1OC	none
CC(C)N(C(=O)CSc1nc2ccccc2n1-c1ccccc1)C(C)C	CSC inhib 78
Oc1ccccc1N=Nc1ccccc1O	Gli-Sufu antag 87, aSyn 5UTR inh inconclusive (no result: 697 NFkB inh, CSC inhib, Mdm2-MdmX inh, Jurkat NFkB inh)
CCCN1C(=O)/C(=C/c2ccc3c(c2)OCO3)NC1=S	none (no result: 697 NFkB inh, CSC inhib, Mdm2-MdmX inh, Jurkat NFkB inh)
